This note sets out measurements from PubChem BioAssay (NCATS).

Inconclusive results are not listed. Entries that show only a call come without a potency. Active and inactive are the calls of the source. Calls follow the shape of the dose curve; as a rule, active = well fitted inhibition curve with a large enough effect; inconclusive = small, poorly fitted or top-dose-only effect; inactive = flat fitted curve, though single readings scatter.
Potency is read from the fitted curve at half-maximal effect.

This test in a line: P-glycoprotein substrates identified in KB-8-5-11 adenocarcinoma cell line, qHTS therapeutic library screen (AID 1346987). Also: nearly all actives have a fitted effect of over 65% in size. The following applies: KB-8-5-11 (P-gp overexpressing) viability, CellTiter-Glo, 72 h; series mostly up to 44.5 µM. The method, boiled down:
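KB-8-5-11, a colchicine-selected P-gp-overexpressing KB-3-1 subline, was grown without colchicine for the assay. Cells were seeded at 500 cells/well, dosed in concentration-response and incubated 72 h at 37 degree C, 5% CO2. Viability was read by CellTiter-Glo luminescence.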
(Quantitative high-throughput screening tests each substance at several concentrations.)
As to `NC(=O)OCC(O)COc1ccc(Cl)cc1` (stereo not given), the Potency result is “inactive”. Next, `C=CC1=C(C(=O)O)N2C(=O)[C@@H](NC(=O)/C(=N/OCC(=O)O)c3csc(N)n3)[C@H]2SC1` (stereo in doubt): “inactive”; `CCC(Cc1c(I)cc(I)c(O)c1I)C(=O)O` (stereo not given): “inactive”. Next, `NC(N)=NCC1COC2(CCCCC2)O1` (stereo not given): “inactive”; `O=P(O)(O)OP(=O)(O)O`: “inactive”; `C=C1[C@@H]2CC[C@@H](C2)C1(C)C`: “inactive”. Next, `Cc1cccc(Nc2ncccc2C(=O)O)c1C`: “inactive”; `Cc1c(N)nc([C@H](CC(N)=O)NC[C@H](N)C(N)=O)nc1C(=O)N[C@H](C(=O)N[C@H](C)[C@@H](O)[C@H](C)C(=O)N[C@H](C(=O)NCCc1nc(-c2nc(C(=O)NCCCCN=C(N)N)cs2)cs1)[C@@H](C)O)[C@@H](O[C@@H]1O[C@@H](CO)[C@@H](O)[C@H](O)[C@@H]1O[C@H]1O[C@H](CO)[C@@H](O)[C@H](OC(N)=O)[C@@H]1O)c1cnc[nH]1`: “inactive”.

`c1ccc2c(c1)OCC(CN1CCCCC1)O2` (stereo not given): the Potency entry was “inactive”.

As for `CC(O)[C@@H]1NC(=O)[C@H](Cc2ccccc2)NC(=O)[C@H](C(C)O)NC(=O)[C@H](CCCCN)NC(=O)[C@H](Cc2c[nH]c3ccccc23)NC(=O)[C@H](Cc2ccccc2)NC(=O)[C@H](Cc2ccccc2)NC(=O)[C@H](CC(N)=O)NC(=O)[C@H](CCCCN)NC(=O)[C@@H](NC(=O)CNC(=O)[C@H](C)N)CSSC[C@@H](C(=O)O)NC(=O)[C@H](CO)NC1=O` (stereo not given in full), the Potency entry was “inactive”. The same measure for `O=C(O)c1cc(O)c2c(c1)[C@H]([C@H]1c3cc(C(=O)O)cc(O)c3C(=O)c3c(O[C@@H]4O[C@H](CO)[C@@H](O)[C@H](O)[C@H]4O)cccc31)c1cccc(O[C@@H]3O[C@H](CO)[C@@H](O)[C@H](O)[C@H]3O)c1C2=O`: “inactive”; for `Cc1cc(C(=O)NCCc2ccc(S(=O)(=O)NC(=O)NN3CCCCCC3)cc2)no1`: “inactive”. On to `c1ccc2cc(C3=NCCN3)ccc2c1`, for which the Potency result is “inactive”. Next, `CN1C(=O)C[C@@H](C(=O)N[C@@H](Cc2cnc[nH]2)C(=O)N2CCC[C@H]2C(N)=O)NC1=O`: “inactive”; `CNC(=O)C[C@@H](N)C(=O)N[C@@H](C(=O)N[C@@H]1C(=O)N2[C@@H]1SC(C)(C)[C@@H]2C(=O)O)c1ccc(O)cc1`: “inactive”; `CC(C)CCCC(C)NC(C)C` (stereo not given): “inactive”. The same measure for `CC(CNC(=O)c1cccnc1)NC(=O)c1cccnc1` (stereo not given): “inactive”.

With `CC(/C=C/C=C(\C)C(=O)O[C@@H]1O[C@H](CO[C@@H]2O[C@H](CO)[C@@H](O)[C@H](O)[C@H]2O)[C@@H](O)[C@H](O)[C@H]1O)=C\C=C\C=C(C)\C=C\C=C(/C)C(=O)O[C@@H]1O[C@H](CO[C@@H]2O[C@H](CO)[C@@H](O)[C@H](O)[C@H]2O)[C@@H](O)[C@H](O)[C@H]1O`, the Potency entry was “inactive”. As for `COC1=C(OC)C(=O)C(C/C=C(\C)CC/C=C(\C)CC/C=C(\C)CC/C=C(\C)CC/C=C(\C)CC/C=C(\C)CC/C=C(\C)CC/C=C(\C)CC/C=C(\C)CCC=C(C)C)=C(C)C1=O`, the Potency entry is “inactive”. For `CC1=CCC2CC1C2(C)C` (stereo not given), the Potency result was “inactive”. The same measure for `COc1c(O[C@@H]2O[C@H](CO)[C@@H](O)[C@H](O)[C@H]2O)cc2c(c1OC)-c1ccc(SC)c(=O)cc1[C@@H](NC(C)=O)CC2`: “inactive”; for `N=C(N)n1cccn1`: “inactive”. On to `COc1cc2c(cc1OC)[C@@H](c1ccccc1)CN(C)CC2`, for which the Potency result was “inactive”. Turning to `O=C(O)c1ccc(NC2OC[C@@H](O)[C@H](O)[C@H]2O)cc1` (stereo not given in full), the Potency result was “inactive”.

Take `COc1cc(S(C)=O)ccc1-c1nc2ncccc2[nH]1` (stereo not given): the Potency result is “inactive”.

With `O=C(O)CCC/C=C\C[C@@H]1[C@@H](/C=C/[C@@H](O)COc2cccc(C(F)(F)F)c2)[C@H](O)C[C@@H]1O`, the Potency result is “inactive”. The same measure for `O=C1CCC(=O)N1CO`: “inactive”; for `CC[C@H]1OC(=O)[C@H](C)[C@@H](O[C@H]2C[C@@](C)(OC)[C@@H](O)[C@H](C)O2)[C@H](C)[C@@H](O[C@@H]2O[C@H](C)C[C@H](N(C)C)[C@H]2O)[C@](C)(O)C[C@@H](C)CN(C)[C@H](C)[C@@H](O)[C@]1(C)O`: “inactive”. Next, `CCCC(=O)Nc1c(I)cc(I)c(CC(CC)C(=O)O)c1I` (stereo not given): “inactive”.

For the compound `C/C(=C\C(=O)OCCCCCCCCC(=O)O)C[C@@H]1OC[C@H](C[C@@H]2O[C@H]2[C@@H](C)[C@H](C)O)[C@@H](O)[C@H]1O`, the Potency result is “inactive”. Next, `CC(C)C[C@H](NC(=O)[C@@H](Cc1c[nH]c2ccccc12)NC(=O)[C@H](Cc1ccc(O)cc1)NC(=O)[C@H](CO)NC(=O)[C@H](Cc1c[nH]c2ccccc12)NC(=O)[C@H](Cc1cnc[nH]1)NC(=O)[C@@H]1CCC(=O)N1)C(=O)N[C@@H](CCCN=C(N)N)C(=O)N1CCC[C@@H]1C(=O)NCC(N)=O`: “inactive”; `CO/N=C(\C(=O)N[C@@H]1C(=O)N2C(C(=O)[O-])=C(C[n+]3cccc4c3CCC4)CS[C@H]12)c1csc(N)n1`: “inactive”; `CCCCC(O)c1ccccc1` (stereo not given): “inactive”. Regarding `Cc1cc(=O)c(C(=O)N[C@@H](C(=O)N[C@@H]2C(=O)N3C(C(=O)O)=C(CSc4nnnn4C)CS[C@H]23)c2ccc(O)cc2)c[nH]1`, the Potency entry is “inactive”. Consider `CO/N=C(\C(=O)N[C@@H]1C(=O)N2C(C(=O)O)=C(CSc3nnnn3C)CS[C@H]12)c1csc(N)n1`, for which the Potency entry is “inactive”.

For `CCOC(=O)c1c[nH]c2cc(OCC(C)C)c(OCC(C)C)cc2c1=O`, the Potency result is “inactive”. Take `CC(=O)N[C@@H]1C(O[C@H]2O[C@H](C(=O)O)C(O)[C@H](O)[C@H]2O)[C@H](O)[C@@H](CO)O[C@H]1O[C@@H]1C(C(=O)O)O[C@@H](O[C@H]2[C@H](O)[C@@H](CO)OC(O)[C@@H]2NC(C)=O)[C@H](O)[C@H]1O` (stereo not given in full): the Potency entry was “inactive”. Next, `CCOc1cc(-c2nccc3cc(OC)c(OC)cc23)cc(OCC)c1OCC`: 13 µM (active); `CO/N=C(\C(=O)N[C@@H]1C(=O)N2C(C(=O)O)=C(CSc3nc(C)c(CC(=O)O)s3)CS[C@H]12)c1csc(N)n1`: “inactive”. In the case of `CC(C)[C@@H]1CC[C@@H](C)C[C@H]1OC(=O)c1ccccc1O`, the Potency entry is “inactive”.
